Bioassay records: PubChem, several laboratories
MEKK2 WT-MEK5 = modulators of MEK5 binding to wildtype MEKK2, primary screen, biochemical, multiplex bead flow cytometry, Alexa488-MEK5 | Alexa488-MEK5 binding to MEKK2 WT; actives lie on both sides | actives 1.1% (n = 290,000) | Mitogen-activated protein kinase kinase kinase 2 (Homo sapiens), Q9Y2U5 | binding response (% of control), % at 10 µM; in the data active means binding response below about 67% or above about 130%; inconclusive means no clear call, values can overlap the other calls; inactive means in between
MEKK3 PB1 HTS = modulators of MEKK3-MEK5 PB1 binding, primary screen, biochemical, wildtype MEKK3, multiplex bead flow cytometry, Alexa488-MEK5; binding response (% of control), % at 10 µM; Mitogen-activated protein kinase kinase kinase 3 (Homo sapiens), Q99759; actives 1.4% (n = 290,000); bead-based flow cytometry, Alexa488-MEK5 binding to MEKK3; actives lie on both sides; 0 = blocked by unlabeled MEK5, 100 = vehicle;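 active means binding response more than 3 SD above or below the average of its plate-row segment, actives on both sides; inconclusive means wells at one plate position flagged as instrument error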;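 further: Alexa488 bead fluorescence after subtracting the streptavidin-only scavenger bead signal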
dFosB act-1 = activators of delta FosB homodimer, primary screen, biochemical, fluorescence polarization, TAMRA-CDK5 oligo, single point | AID 493131, 2011 | Protein FosB (Mus musculus), P13346 | actives 0.99% (n = 340,000) | activation, % at 25 µM | purified delta FosB; percent of positive-control signal above neutral wells;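 active means mean activation above about 17%, with every replicate also reaching it, limit read from the data, passing the limit was not always enough; inconclusive means only one of the two conditions met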
Target sequence (P13346 whole entry, looked up): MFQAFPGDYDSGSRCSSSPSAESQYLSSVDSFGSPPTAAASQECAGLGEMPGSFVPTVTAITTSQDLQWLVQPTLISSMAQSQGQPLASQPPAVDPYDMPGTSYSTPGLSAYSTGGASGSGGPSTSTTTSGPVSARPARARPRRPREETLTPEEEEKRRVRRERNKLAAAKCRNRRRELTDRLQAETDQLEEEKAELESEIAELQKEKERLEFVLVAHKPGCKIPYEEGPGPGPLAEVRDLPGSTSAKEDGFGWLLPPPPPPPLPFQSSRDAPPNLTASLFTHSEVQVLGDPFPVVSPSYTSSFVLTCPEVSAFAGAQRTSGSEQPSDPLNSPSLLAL
FID counter = compounds displacing fluorescent DNA intercalator, primary screen, artefact control for HCV NS3 helicase inhibitor project, biochemical, FID fluorescence | DNA fluorescent intercalator displacement | inhibition, % at 7.9 µM | actives 0.17% (n = 290,000); in the data active means inhibition above about 37%;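 further: 0% = vehicle and 100% = reference compound; higher means more ethidium bromide displaced from hairpin DNA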
MEKK2 mut-MEK5 = MEK5 binding signal on mutant MEKK2 PB1, primary screen, biochemical, multiplex bead flow cytometry, Alexa488-MEK5; Alexa488-MEK5 binding to MEKK2 mutant; percent response, % at 10 µM; actives 0.35% (n = 290,000); AID 1530, 2009; in the data active means percent response above about 24%, passing the limit was not always enough
dFosB act-2 = activators of mouse delta FosB DNA binding, confirmation, biochemical, fluorescence polarization, TAMRA-CDK5 oligo, cherry-picked samples. purified delta FosB; normalised: neutral wells 0, positive control 100. activation, % at 24.9 µM. 2,400 tested, under 10 active. shares compounds with dFosB act-1;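 active means highest replicate activation at or above 34% and every replicate reaching that threshold; inconclusive means meets only one of the two criteria; inactive means meets neither criterion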;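 further: higher polarization means more probe DNA bound by delta FosB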
* = called active by the depositor; ? = inconclusive; · = no result given. Rows were chosen to be rich in hits. Some 2.9% of all compounds tested hit in one or more screens of this group.

SMILES	MEKK2 WT-MEK5	MEKK3 PB1 HTS	dFosB act-1	FID counter	MEKK2 mut-MEK5	dFosB act-2
O=[N+]([O-])c1ccc(Nc2nc(NC3CCCCC3)nc(N3CCCC3)n2)cc1	124	99	48*	-3	-5	3
O=C(/C=C/c1cccnc1)c1ccc(NC(=O)c2cccc(Br)c2)cc1	104	104	46*	0	1	1
COC(=O)c1ccc(NC(=O)C(=O)c2c[nH]c3ccccc23)cc1	104	103	72*	-11	4	7
C=CCNC(=S)N/N=C(\C)c1ccccn1	75	70	-4	-1	-16	·
O=C(Nc1ccc(Br)cc1)c1ccc(Br)c(S(=O)(=O)Nc2cccnc2)c1	98	105	28*	2	-2	-3
Cc1ccc(S(=O)(=O)NC(CC(C)C)C(=O)N2CCCC2)cc1 (configuration not stated)	101	100	-5	-32	2	·
Cc1cc(C)c(S(=O)(=O)N2CCN(C(=O)c3cc4ccccc4o3)CC2)c(C)c1	·	·	-1	·	·	·
CCN(CC)c1ccc(/C=N/Nc2cccc(C)c2)c(O)c1	109	100	-9	-4	5	·
CCOc1ccc(NC(=O)Cn2nnc(-c3ccccc3NC(=O)c3cccs3)n2)cc1	103	102	52*	3	0	5
Cc1nc(NC(=O)CSc2ccc(-c3nc4ccccc4[nH]3)cn2)sc1C	92	85	47*	-3	-2	2
CCCSc1nc(C)c(-c2csc(C(C#N)=C3CCCC3)n2)cc1C#N	100	103	-22	-7	2	·
O=C(NCc1csc(-c2cccs2)n1)Nc1cccc(Cl)c1	104	107	66*	-8	4	6
Cc1ccccc1NC(=O)Cn1cnc2c(oc3ccccc32)c1=O	106	108	0	3	3	·
CCOc1ccccc1CNC(=O)C1CCN(c2nnc(C)c3c(C)n(-c4ccc(C)cc4)nc23)CC1	98	98	85*	11	-1	5
COc1ccc(CN(C(=O)c2ccco2)c2ccc(C)c(C)c2)cc1	93	100	-8	-43	-2	·
O=C(c1ccc([N+](=O)[O-])cc1)n1nc(-c2ccccc2)nc1NCc1ccc(F)cc1	97	99	-8	0	6	·
O=C(CCc1ccccc1)NC(=S)Nc1ccccc1Br	97	101	-9	-8	0	·
CC(C)(C)c1ccc(C(=O)NCC(=O)O)cc1	90	98	3	-1	-7	·
Cc1ccc(NC(=O)CN2C(=O)CC(C)S(=O)(=O)c3ccccc32)cc1 (configuration not stated)	99	100	-5	-12	0	·
COc1ccc(-c2nnc(SCC(=O)c3cc(C)n(Cc4cccs4)c3C)o2)cc1	104	104	43*	-3	3	3
CN1CCN(C(=O)c2ccc(-c3cccs3)s2)CC1	101	99	0	2	-1	·
CC12CCC(C(=O)NNc3ccccc3)(OC1=O)C2(C)C (configuration not stated)	101	101	-18	-1	1	·
O=C(Cn1cnc2c(nnn2Cc2ccccc2)c1=O)Nc1ccc2c(c1)OCCO2	103	104	30*	-24	3	0
